Screens: PubChem, National Center for Advancing Translational Sciences (NCATS)
Compounds with a hit are over-represented: about 1.8% of the library has one in this group of screens.
GLP1R ag – agonists of human GLP-1 receptor; HEK293 GLP-1R CRE-luciferase, luminescence, 4-6 h; cells express a hypersensitive GLP-1R form; 380,000 compounds, 0.007% hits; P43220; Potency, µM (series often up to 45.6 µM), inactives show top-dose activation, usual class: activators; also: % of control where 0% means no effect
GLP-1R inv ag – GLP-1 receptor (human) inverse agonism; 410,000 compounds, 1.6% hits; Potency, µM (top dose mostly 38.3 µM), without a hit: at the highest dose activity change, negative = inhibition, actives largely listed as inhibitors; HEK293 GLP-1R CRE-luciferase, luminescence, 24 h; GLP-1R form is constitutively active; P43220; AID 624417; also: % is scaled to controls: 0 for no effect and ±100 for the full control effect; nearly all actives have a fitted effect of over 55% in size
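Luminescence readout: a drop in cAMP-driven luciferase signal flags inverse agonism at a constitutively active GLP-1R stably expressed in HEK293. Compound exposure lasted 24 hr at 37 deg C, 5% CO2.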
Tb PGK inh – inhibitors of T. brucei phosphoglycerate kinase; P07378; PGK/GAPDH coupled, Kinase-Glo luminescence, 60 min; Potency, µM (highest dose often 57.5 µM), for the others: at the top dose activity change, negative = inhibition, most hits filed as inhibitors; 380,000 compounds, 0.043% hits; AID 602233; also: % is scaled to controls: 0 for no effect and ±100 for the full control effect; nearly all actives have a fitted effect of over 60% in size
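Recombinant glycosomal PGK reaction used 1,3-bisphosphoglycerate generated in-well by GAPDH (100nM final) in 100mM TEA pH 7.6, 5mM MgCl2, 0.01% Tween-20. After 60 minutes at room temperature, ATP was read by Kinase-Glo Plus luminescence end-point.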
Tb PFK block – inhibitors of T. brucei phosphofructokinase | T. brucei PFK, ADP-Glo luminescence | 330,000 compounds, 0.17% hits | O15648 | Potency, µM (doses to about 57.5 µM), without a hit: top-dose activity, negative = inhibition, usual class: inhibitors | AID 485367;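 also: 0% = uninhibited 1x PFK enzyme wells and -100% = no-enzyme wells; nearly all actives have a fitted effect of over 60% in size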
Target sequence (O15648 whole entry, looked up): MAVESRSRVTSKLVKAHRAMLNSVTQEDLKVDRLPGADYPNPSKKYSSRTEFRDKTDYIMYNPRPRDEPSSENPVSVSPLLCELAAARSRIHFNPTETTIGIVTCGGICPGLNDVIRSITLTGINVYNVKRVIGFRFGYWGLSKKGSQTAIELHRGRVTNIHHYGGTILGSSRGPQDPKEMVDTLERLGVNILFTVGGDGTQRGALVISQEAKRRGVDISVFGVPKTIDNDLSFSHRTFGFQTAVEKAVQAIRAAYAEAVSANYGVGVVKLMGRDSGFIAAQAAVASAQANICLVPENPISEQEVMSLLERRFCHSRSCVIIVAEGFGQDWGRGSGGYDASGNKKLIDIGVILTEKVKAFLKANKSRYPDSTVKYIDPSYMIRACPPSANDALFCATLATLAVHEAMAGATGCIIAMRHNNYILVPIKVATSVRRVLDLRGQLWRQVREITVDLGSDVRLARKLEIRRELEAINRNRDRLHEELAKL
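ADP-Glo luminescence quantified ADP after 45 min at room temperature, with 1.25 nM T. brucei PFK, 0.1 mM ATP and 0.5 mM fructose-6-phosphate in pH 8.0 TEA buffer. qHTS titrations up to 57 µM; curves classified by quality.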
Pin1 inh – blocks the human prolyl isomerase Pin1 | Potency, µM (doses to about 115 µM), inactives show at the highest dose activity, negative = inhibition, hits mostly inhibitors | 390,000 compounds, 0.009% hits | Q13526 | Pin1 FP peptide displacement, HiFluor488, 10 min; active = well fitted inhibition curve with a large enough effect in the polarisation, with a control signal flat, not every such curve was filed as active; inconclusive = small, poorly fitted or top-dose-only effect, or effect the other way, or a change in a side signal; inactive = no such curve, though single readings can be large or run the other way; the % refers to the polarisation; also: % is scaled to controls: 0 for no effect and ±100 for the full control effect
Target sequence (Q13526 whole entry, looked up): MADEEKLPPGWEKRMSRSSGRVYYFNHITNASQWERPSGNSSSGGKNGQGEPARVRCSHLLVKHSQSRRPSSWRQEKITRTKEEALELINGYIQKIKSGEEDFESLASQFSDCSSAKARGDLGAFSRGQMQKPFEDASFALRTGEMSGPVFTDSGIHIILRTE
HEK293 tox – cytotoxicity counter-screen for GLP-1 receptor inverse agonists; HEK293 cAMP-luciferase reporter cells, luminescence, 24 h; Potency, µM (titrated, usually from 38.3 µM), for inactives: at the highest dose activity change, negative = inhibition, hits mostly inhibitors; 410,000 compounds, 0.13% hits; AID 624418;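 also: loss of luciferase light is scored as toxicity; % is scaled to controls: 0 for no effect and ±100 for the full control effect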
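Seeding density was 200 cells/uL; after overnight-length (12 h) culture, 23 nL compounds went on for 24 h at 37 °C. Readout used a luciferase detection reagent, luminescence taken after 12 min at room temperature.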
Active calls of the source: *; i = inactive; ? = inconclusive; . = not tested or not shown; [ ] = another dose, or the depositor's remark. Unless noted, calls follow the shape of the dose curve; as a rule, active = well fitted curve in the direction sought with a large enough effect; inconclusive = small, poorly fitted or top-dose-only effect, or another doubt; inactive = no such curve, though single readings can be large; an effect the other way counts as inactive or inconclusive. Potency is read from the fitted curve at half-maximal effect.

SMILES	GLP1R ag	GLP-1R inv ag	Tb PGK inh	Tb PFK block	Pin1 inh	HEK293 tox
COc1ccc(N2CCN(CC(O)COc3ccc(C(C)C)c(C)c3)CC2)cc1 (stereo not given)	.	12.6µM*	-5.2%	.	7.2%	?
COc1ccc(S(=O)(=O)N2CCCCCC2)cc1C(=O)NCc1ccc(C)cc1	-4.1%	10µM*	11.0%	-0.9%	15.5%	-5.8%
Cc1ccc(S(=O)(=O)NCC(c2ccccc2)N2CCCCC2)cc1 (stereo not given)	6.0%	10µM*	6.6%	0.3%	-2.2%	6.8%
CC(C)(C)OC(=O)N(CCc1ccccc1)Cc1cccc(OCc2cccc(NC(=O)/C=C/c3ccccc3)c2)c1	6.0%	?	9.1%	.	-1.2%	1.8%
CCOC(=O)N1CCc2c(sc3c2c(=O)n(Cc2ccccc2)c(=O)n3Cc2cc(C)ccc2C)C1	.	7.5%	-6.5%	.	-7.4%	5.1%
CSc1cccc(NC(=S)N2CCCN(Cc3cccc(Cl)c3)C2)c1	7.2%	3.55µM*	-6.4%	-11.2%	7.8%	-12.2%
COc1cccc(Cn2ncc3c4sc(SC)cc4n(C)c3c2=O)c1	.	.	.	.	4.5%	.
CC1CCN(c2ccccc2NC(=S)NC(=O)c2ccco2)CC1	2.6%	10µM*	-8.5%	.	2.4%	?
CCCCN(CC)C(=O)CSc1c2c(nc3ccc(Cl)cc13)CCCC2	.	10µM*	i	.	3.7%	?
Cc1ccc(OCC(O)Cn2c(=N)n(Cc3ccccc3)c3ccccc32)cc1 (stereo not given)	-4.7%	11.2µM*	i	0.2%	1.3%	?
CCOn1c(=O)c(=O)n(OCc2ccccc2)c2ccccc21	3.4%	0.5%	-2.3%	-12.9%	0.7%	-3.5%
COC(=O)/C=C/c1ccccc1S(=O)(=O)N(Cc1ccccc1)Cc1ccco1	5.4%	2.24µM*	-8.4%	0.1%	-1.8%	-29.5%
CCOC(=O)COc1ccc(CC)cc1C(=O)c1ccn2nc(-c3ccc(C)cc3)cc2n1	0.3%	?	-9.3%	.	17.0%	-17.3%
CCOc1ccc(NC(=S)N(CCc2c(C)[nH]c3ccccc23)Cc2cccnc2)cc1	-1.2%	10µM*	-2.9%	0.4%	4.5%	0.4%
CCc1ccc(CN2CCC(C(=O)Nc3ccc(Oc4ccccc4)nc3)CC2)o1	15.2%	8.91µM*	-9.5%	1.1%	9.0%	-10.5%
CC(=O)Nc1nnc(-c2ccc3c(c2)CCCC3)o1	-5.0%	?	i	0.9%	1.2%	?
COc1ccc(C2=C(C)C(=NCCCN3CCN(c4cc(Cl)ccc4C)CC3)NS2(=O)=O)cc1	.	8.91µM*	i	.	-0.4%	-5.1%
Cc1cccn2c(=O)c3cc(C#N)c(=O)n(-c4nnc(SCc5ccccc5F)s4)c3nc12	.	-1.8%	.	.	27.0%	20.8%
Cc1ccc(Cn2nc(C)cc2C(=O)Nc2ccccc2Cl)cc1	37.9%	-26.6%	-10.9%	-4.7%	-13.3%	8.1%
Cc1ccc(Oc2c(C(N)=O)cc([N+](=O)[O-])cc2[N+](=O)[O-])cc1	-34.7%	11.2µM*	-6.7%	-8.6%	1.8%	?
O=C(NCc1ccccc1Cl)c1ccc(CSc2nc3ccncc3[nH]2)cc1	7.8%	10µM*	5.6%	-3.5%	6.8%	-4.0%
Cc1ccn2c(=O)c(C(=O)NCCc3ccc(S(N)(=O)=O)cc3)c(O)nc2c1	0.4%	-9.5%	3.9%	.	2.1%	4.1%
CC1=Nc2cc(C(=O)NC3CCC(C)CC3)ccc2Sc2c(C)ccc(C)c21 (stereo not given)	20.1%	0.794µM*	-4.2%	.	7.8%	?
COc1ccc(CCNC[C@H](O)COc2cccc(C)c2)cc1OC	3.0%	.	.	.	.	.
CC(C)(C)c1cc(C(=O)NN)n(Cc2ccc(F)cc2)n1	2.5%	?	0.0%	6.1%	5.2%	3.6%
SMILES	GLP1R ag	GLP-1R inv ag	Tb PGK inh	Tb PFK block	Pin1 inh	HEK293 tox
Cc1ccc(NC(=O)C2CCN(S(=O)(=O)c3c(C)noc3C)CC2)cc1	0.3%	1.5%	-1.1%	.	-0.7%	-5.5%
CC(C)(C)C(=O)NCCc1nc2ccccc2n1CCCCOc1ccc(Cl)cc1	.	10µM*	1.0%	.	?	-21.0%
N#CCc1ccc(NC(=O)/C=C/c2ccc([N+](=O)[O-])o2)cc1	-0.9%	-101.2%	-16.6%	-5.0%	-5.9%	3.98µM*
CCCOc1ccc2c(c1)C(=NN=C(N)N)c1cc(OCCC)ccc1-2	4.6%	1.78µM*	-2.2%	-6.5%	-0.1%	?
Cc1nc2ccc(S(=O)(=O)N(CC(=O)Nc3cccc(C)c3C)Cc3ccccc3)cc2s1	.	6.9%	1.7%	.	1.0%	3.4%
Cc1cc(C)c(OCCOCCN2CCCC2)c(C)c1	12.7%	?	7.9%	.	-2.6%	-3.3%
O=C(Nc1ccccc1OCc1cc(=O)n2ccccc2n1)Nc1ccccc1C(F)(F)F	.	4.5%	-0.3%	.	1.4%	-0.6%
CC(C)(C)c1ccc(NC(=O)c2c(F)cccc2Cl)cc1	-4.5%	?	i	1.4%	-5.5%	0.0%
Clc1ccc(-c2cc3ccccc3nc2N2CCOCC2)cc1	7.1%	10µM*	i	3.7%	-3.2%	3.5%
CCCC1=Nc2cc(C(=O)NC3CCCC3)ccc2Sc2ccc(C)cc21	.	?	-10.5%	.	50.9%	-23.3%
Cc1ccc(-c2nn(-c3cccc(F)c3)cc2CN(Cc2nccn2C)C(C)C)o1	-0.1%	?	2.7%	-13.4%	6.8%	?
COc1ccc(Cl)cc1NC(=O)CN1CCc2ccccc21	15.1%	10µM*	-9.7%	0.5%	5.2%	0.0%
Cc1c(Cl)cccc1NS(=O)(=O)c1cc2c(cc1F)NC(=O)CC2	.	.	.	.	-3.0%	.
COc1ccc(Br)cc1C1C2C=CCCC2(C)C(=O)N1Cc1ccccc1 (stereo not given)	.	.	.	.	10.6%	.
CC(C)(C)OC(=O)CC(=O)NNC(=O)c1cc2ccccc2[nH]1	.	.	.	.	-6.5%	.
Cc1nn(-c2ccc3nnc(C)n3n2)c(C)c1CCC(=O)Nc1ccc(OC(F)(F)F)cc1	.	8.1%	-2.2%	.	-0.7%	0.6%
O=C(CC1NCCNC1=O)Nc1ccc(F)c(Cl)c1 (stereo not given)	.	4.8%	-2.9%	.	-4.2%	-10.7%
Cc1c(Cl)cccc1NC(=O)CN1C(=O)COc2ccc(S(=O)(=O)N3CCCCCC3)cc21	.	9.6%	-3.8%	.	-0.3%	-12.0%
CCOc1ccccc1NC(=O)CN(C)S(=O)(=O)c1ccc(C(=O)N2CCOCC2)s1	.	-0.5%	-3.2%	.	6.9%	1.1%
